MCF10A rereplic = induces DNA re-replication in MCF 10a normal breast cells; 350,000 tested, 2.9% active; MCF 10A DNA re-replication, Hoechst nuclear intensity, 48 h; AID 624296; Potency, µM (titrated, usually from 46.1 µM), inactives show at the top dose activity, positive = re-replication, most hits filed as activators; further: % of control where 0% means no effect; nearly all actives have a fitted effect of over 50% in size
KB-3-1 tox = KB-3-1 parental cell cytotoxicity; KB-3-1 viability, CellTiter-Glo ATP luminescence, 72 h; 400,000 tested, 1.4% active; Potency, µM (series often up to 46.1 µM), usual class: cytotoxic; further: on the % scale 0 is the no-effect control and ±100 the full control effect; nearly all actives have a fitted effect of over 60% in size
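Cells are dispensed, compounds pinned in, plates held at 37 °C for 72 h, then CellTiter-Glo is added and luminescence read after 10 minutes. Cell line: parental KB-3-1 in phenol-red-free DMEM, 10% FBS.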
KB-V1 cytotox = KB-V1 MDR subline cytotoxicity; KB-V1 MDR cells viability, CellTiter-Glo, 72 h; Potency, µM (titrated, usually from 46.1 µM), hits mostly cytotoxic; AID 1347076; 400,000 tested, 3.4% active; further: on the % scale 0 is the no-effect control and ±100 the full control effect; nearly all actives have a fitted effect of over 60% in size
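Potencies derive from concentration-effect curves fitted to normalized luminescence (CellTiter-Glo) of KB-V1 cells treated for 72 h at 37 degrees C in phenol-red-free DMEM containing 10% FBS.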
ELG1 repair inh = inhibitors of ELG1-dependent DNA repair in HEK293T cells. HEK293T ELG1-luciferase reporter, luminescence, 16 h; DNA damage induced by 5-fluorouridine. Potency, µM (top dose mostly 46.1 µM), for inactives: at the highest dose activity change, negative = inhibition, actives largely listed as inhibitors. 330,000 tested, 2.3% active. AID 504467; further: on the % scale 0 is the no-effect control and ±100 the full control effect; nearly all actives have a fitted effect of over 55% in size
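Overnight (16 hr) co-exposure of 2,000 cells/well to 5-fluorouridine and compound at 37 °C preceded detection. Luciferase was quantified via ONE-Glo luminescence; loss of signal denotes inhibition.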
SW480 rereplic = induces DNA re-replication in SW480 colon adenocarcinoma cells; SW480 DNA re-replication, Hoechst DNA content imaging, 48 h; Potency, µM (series often up to 46.1 µM), for inactives: at the highest dose re-replication activation, actives largely listed as activators; 340,000 tested, 1.8% active; further: % of control where 0% means no effect; nearly all actives have a fitted effect of over 55% in size
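Image-based DNA-content assay: after two days of treatment, nuclei were labelled with the DNA dye Hoechst and imaged, and hits were compounds raising the count of nuclei showing high fluorescence intensity.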
* = called active by the depositor; i = inactive; ? = inconclusive; . = no result given. Sampled rows, rich in hits. Any-hit rate of the full collection: about 8.1%. The call rests on the fitted dose curve; in most records, active means well fitted curve in the direction sought with a large enough effect; inconclusive means small, poorly fitted or top-dose-only effect, or another doubt; inactive means no such curve, though single readings can be large; an effect the other way counts as inactive or inconclusive. Potency means the concentration at half of the fitted maximal effect.

SMILES	MCF10A rereplic	KB-3-1 tox	KB-V1 cytotox	ELG1 repair inh	SW480 rereplic
CCOc1ccc(N(C(=O)/C=C/C(=O)Nc2cc(C)on2)C(C(=O)NC2CCCC2)c2ccccc2C)cc1 (stereo not given)	-1%	9.2µM*	?	-5%	-4%
COCOCCn1cc(CN2CCS(=O)(=O)N(Cc3ccc(-c4ccc(Cl)nc4)cc3)C(C)C2=O)nn1 (stereo not given)	.	i	i	.	.
CC1(C(=O)NS(=O)(=O)c2cccs2)CCN1C(=O)c1ccco1 (stereo not given)	.	i	i	.	.
CCN1C(=O)c2cccc3c(S(=O)(=O)Nc4ccc(O)c(C(=O)O)c4)ccc1c23	6%	i	i	-6%	0%
COC(=O)c1ccc2c(=O)n(CCCCCC(=O)N3CCN(c4ccc(F)cc4)CC3)c(=O)[nH]c2c1	11%	i	i	2.9µM*	2%
CC1CCCN(Cc2c(O)ccc3c(=O)c(-c4ccccc4Cl)c(C(F)(F)F)oc23)C1 (stereo not given)	.	i	i	.	.
COc1cccc(C(=O)Nc2ccccc2N2CCCC2)c1	2%	i	?	-5%	-3%
O=C(NNc1nc(-c2ccccc2)cs1)c1ccco1	3%	i	i	?	18µM*
Cc1onc(-c2ccccc2Cl)c1C(=O)Nc1ccc(OCC(=O)N2CCOCC2)cc1	10%	i	?	9.2µM*	-3%
CCOC(=O)c1ccc2c(c1)N(Cc1cccc(C(F)(F)F)c1)C(=O)c1ccccc1S2(=O)=O	.	i	?	.	.
O=C(Oc1c(-c2ccccc2)c(=O)n2c3c(cccc13)CC2)c1ccc(F)cc1	26µM*	i	i	?	-6%
CCCOc1ccc(/C=N/Nc2ccc(C(=O)O)cc2)c(OCCC)c1	7.3µM*	i	i	?	?
CCOc1ccc(N=c2oc3cc(O)ccc3cc2C(=O)NCC2CCCO2)cc1 (stereo not given)	-6%	i	i	2.1µM*	-4%
Cc1nc2ccc(S(=O)(=O)NCC(=O)NC(C)c3ccccc3)cc2s1 (stereo not given)	0.65µM*	i	i	9%	-21%
O=C(Nc1cccc(S(=O)(=O)NC2=NCCCCC2)c1)c1cc(-c2ccco2)nc2ccccc12	16µM*	i	i	-21%	?
Cc1noc(C)c1S(=O)(=O)Nc1ccc2c(c1)C(=O)N([C@H](C)CO)C[C@@H](C)[C@@H](CN(C)Cc1ccc3c(c1)OCO3)O2	?	i	i	0%	-36%
CC(C)c1ccccc1NC(=O)CN(c1ccccc1)S(=O)(=O)N(C)C	.	i	i	.	.
O=C(CN1CCN(C(=O)C2CC2)CC1)Nc1cc(C(F)(F)F)cc(C(F)(F)F)c1	5%	i	21µM*	22%	-2%
C=CCNC(=S)N/N=C/c1ccc(N(CC)Cc2ccccc2)cc1	?	?	13µM*	?	18µM*
COC(=O)[C@@]12C[C@@H](CC(=O)NCCCN3CCCC3=O)C(=O)N(Cc3ccc4c(c3)OCO4)C1=CCC(C)(C)C2	.	i	i	.	.
Cc1cccc(-c2noc(CN(C(=O)/C=C/c3ccccc3Cl)C(C)C)n2)c1	?	i	?	-25%	1%
COc1cc(OC)cc(C(=O)N[C@H](C(=O)Nc2nc(-c3cc(OC)ccc3OC)cs2)C(C)C)c1	-3%	i	i	21µM*	27%
CCOC(=O)c1sc(NC(=O)c2ccoc2C)c(C(N)=O)c1C	0%	i	i	8.2µM*	-1%
Cc1ccc(C)c(OCC(=O)NNC(=O)CCN2CCN(c3ccccc3)CC2)c1	-2%	i	21µM*	-13%	4%
COc1ccc(NC(=O)c2cnn(-c3ccccc3)c2C)cc1	-11%	i	?	?	0%
SMILES	MCF10A rereplic	KB-3-1 tox	KB-V1 cytotox	ELG1 repair inh	SW480 rereplic
CC(=O)Nc1ccc(S(=O)(=O)N2CCN(C(=O)c3ncoc3-c3ccccc3C)CC2)cc1	-4%	i	i	-25%	0%
Cc1cc(N/N=C/c2ccc(O)c(C)c2O)nc(-c2ccccc2O)n1	?	?	?	2.9µM*	?
CC(NC(=O)[C@H](Cc1c[nH]c2ccccc12)NC(=O)[C@@H]1Cc2ccccc2CN1)c1ccccc1 (stereo not given in full)	13%	i	i	14%	0%
CCCn1nc([N+](=O)[O-])c(C(C#N)c2nc3ccccc3s2)c(Cl)c1=O (stereo not given)	?	?	5.8µM*	18µM*	1.3µM*
Cc1cccc(CNC(=O)c2sc(=O)n(Cc3ccc(S(C)(=O)=O)cc3)c2C)c1	.	?	15µM*	.	.
NC(=O)c1ccc2nc(-c3ccc(Oc4ccc(Cl)cc4)cc3)[nH]c2c1	.	i	i	.	.
Cc1ccc(CN2C(=O)N/C(=C\c3ccc(-c4ccc(C(=O)O)cc4C)o3)C2=O)cc1	?	i	i	-1%	7.3µM*
Cc1cc2cc(CN(Cc3cccs3)C(=S)NCc3ccco3)c(=O)[nH]c2cc1C	-1%	?	i	21µM*	1%
S=C(NCCSCc1c(Cl)cccc1Cl)Nc1ccccc1	?	?	21µM*	-25%	2%
CC(=O)c1c(C)[nH]c(C(=O)N2CCCC(C)C2)c1C (stereo not given)	9%	i	i	11%	2.3µM*
CC(C)n1c(=NC(=O)c2ccco2)c(C#N)cc2c(=O)n3ccccc3cc21	8.9µM*	?	i	-10%	13µM*
CC(=O)c1ccc(N2CCN(C(=O)c3ccc4c(=O)n(-c5ccccc5)c(=O)[nH]c4c3)CC2)cc1	20%	i	i	23µM*	-14%
CC(C)CC1NC(=O)N(CC(=O)Nc2ccc(OCc3ccccc3)cc2)C1=O (stereo not given)	27%	i	i	9%	?
Oc1cn2c(n1)Nc1ccc(Cl)c(Cl)c1C2	1%	.	.	.	2%
COc1cc(OC)c(/C=N/NC(=O)c2ccc(Cn3nc([N+](=O)[O-])cc3C)cc2)c(OC)c1	-6%	i	i	8%	-4%
COCCn1nnnc1C(c1cc2cc(C)cc(C)c2[nH]c1=O)N1CCN(c2ccccc2F)CC1 (stereo not given)	2%	i	23µM*	-22%	1%
C#CCOCCOCCOCCNc1nc(N2CCN(C(=O)CCCCCCCCCCNC(=O)Cn3cc(C[C@@H](C)O)nn3)CC2)nc(N2CCN(C(=O)CCCCCCCCCCNC(=O)[C@@H](CCC(=O)O)n3cc(CCCCCN)nn3)CC2)n1	-2%	i	i	-19%	-6%
c1csc(CNc2nc(NCC3CCCCC3)c3sccc3n2)c1	.	i	?	.	.
Cc1ccc(-c2nc3ccccc3o2)cc1NC(=O)C(C)Oc1ccccc1 (stereo not given)	.	i	i	.	.
Cc1ccc(C(C2C(=O)CC(C)(C)CC2=O)C2C(=O)CC(C)(C)CC2=O)s1	18µM*	i	i	?	0%
N#C/C(=C\c1ccc(O)c([N+](=O)[O-])c1)C(=O)NCc1ccccc1	?	?	i	?	2%
COCCn1c(=O)[nH]c2cc(C(=O)N3CCN(c4ccccc4OC)CC3)ccc2c1=O	-3%	i	i	-13%	-4%
COc1ccc(-c2cc(C(F)(F)F)nc(SCC(=O)N(C)Cc3cn(C)nc3C)n2)cc1OC	?	?	18µM*	?	-1%
Cc1ccc(N=c2oc3cc(O)ccc3cc2C(N)=O)cc1	9.2µM*	i	i	?	16µM*

Compound activity as filed in PubChem.
